A selection: hits, their analogues and other compounds. The true share with any hit is near 19%.
HT1080 IDH1KD tx – qHTS for induction of synthetic lethality in tumor cells producing 2HG: qHTS for the HT-1080-IDH1KD cell line | HT-1080 IDH1 knockdown viability, ATP luminescence, 48 h | Potency, µM (titrated, usually from 46.1 µM), usual class: cytotoxic | actives 2% (n = 360,000) | AID 686971, 2013
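Using the IDH1-knockdown HT-1080 line run in the same batch and compound series as the NT line, viability after 48 h at 37 °C was determined by CellTiter-Glo luminescence and expressed as % activity.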
TDP1 cell noCPT – qHTS for Inhibitors of human tyrosyl-DNA phosphodiesterase 1 (TDP1): qHTS in cells in absence of CPT | actives 15% (n = 420,000) | Potency, µM (top dose mostly 46.2 µM), usual class: inhibitors | DT40 Tdp1-/- hTDP1 cells, no CPT, ATP luminescence, 48 h; further: nearly all actives have a fitted effect of over 55% in size
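Seeded 400 DT40-hTDP1 cells/well (vehicle DMSO, no 20 nM CPT); pinned compounds; ≥48 hr at 37 °C; CellTiter-Glo luminescence as viability measure.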
IL-1B inflam inh – qHTS for Inhibitors of Inflammasome Signaling: IL-1-beta AlphaLISA Primary Screen; AID 743279, 2014; actives 4.7% (n = 360,000); THP-1 LPS/ATP IL-1B secretion, AlphaLISA, 16 h; stronger effect = lower value; activity change, % at 57.5 µM; in the data active means activity change below about -50%; inconclusive means mostly about -30% to -49%
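Secreted IL-1B measured by AlphaLISA bead assay after 16 h compound exposure of THP-1 cells; compounds (final up to 57.5 uM) added 1 h before LPS (250 ng/mL) and ATP (1.25 mM) stimulation; lower signal means less secretion.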
uPA surface inh – qHTS for Inhibitors of Cell Surface uPA Generation. cell surface uPA generation assay, qHTS. Potency, µM (titrated, usually from 38.3 µM), most hits filed as inhibitors. actives 0.31% (n = 330,000); active means well fitted inhibition curve with a large enough effect; inconclusive means small, poorly fitted or top-dose-only effect; inactive means no such curve, though single readings can be large or run the other way; tested in mouse RAW 264.7 cells; further: nearly all actives have a fitted effect of over 55% in size
DT40 TDP1 CPT – qHTS for Inhibitors of human tyrosyl-DNA phosphodiesterase 1 (TDP1): qHTS in cells in presence of CPT. AID 686979, 2013. chicken DT40 Tdp1-/-;hTDP1 cells + 20 nM CPT, ATP luminescence, 48 h. actives 12% (n = 420,000). Potency, µM (doses to about 46.2 µM), hits mostly inhibitors; further: nearly all actives have a fitted effect of over 55% in size
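Chicken DT40 Tdp1-/- cells complemented with human TDP1, 400 cells/well, exposed to compounds plus 20 nM camptothecin for at least 48 h at 37 C; viability read as ATP content by CellTiter-Glo luminescence.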
HT1080NT lethal – qHTS for induction of synthetic lethality in tumor cells producing 2HG: qHTS for the HT-1080-NT fibrosarcoma cell line. HT-1080-NT fibrosarcoma viability, CellTiter-Glo ATP luminescence, 48 h. actives 1.6% (n = 360,000). Potency, µM (highest dose often 46.1 µM), usual class: cytotoxic. AID 686970, 2013;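 further: NT is the 2HG producing partner of a matched IDH1 knockdown line; nearly all actives have a fitted effect of over 55% in size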
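A 48-hour cytotoxicity screen used HT-1080-NT cells plated 2 hours before compound delivery. ATP-based CellTiter-Glo luminescence measured viability, normalized to DMSO and no-cell controls.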
Large screens that a line does not name were inactive. Unless noted, the call rests on the fitted dose curve; in most records, active means well fitted curve in the direction sought with a large enough effect; inconclusive means small, poorly fitted or top-dose-only effect, or another doubt; inactive means no such curve, though single readings can be large; an effect the other way counts as inactive or inconclusive.

COc1ccc(NC(=O)CCc2c(C)nc3nc(C)nn3c2C)cc1	none
CC1(C(=O)NS(=O)(=O)c2ccccc2C(F)(F)F)CCN1C(=O)c1cccc(F)c1 (configuration not stated)	none (no result: uPA surface inh)
Cc1cc(CN(C)Cc2cn(C)nc2-c2ccc(Oc3ccccc3)cc2)on1	TDP1 cell noCPT 16µM, DT40 TDP1 CPT inconclusive
O=C(NCc1ccc(F)cc1)c1cc(C2CCCCN2C(=O)c2ccc3c(c2)CCO3)on1 (configuration not stated)	TDP1 cell noCPT 18µM, DT40 TDP1 CPT 18µM (no result: uPA surface inh)
Cc1ccc(/C=C2\CC(C)CC3=C2NC(=S)NC3c2ccc(C)cc2)cc1 (configuration not stated)	TDP1 cell noCPT 15µM, DT40 TDP1 CPT inconclusive, HT1080NT lethal inconclusive
COc1ccccc1/C=C/C(=O)OCC(=O)NNC(=O)c1ccccc1	TDP1 cell noCPT 18.4µM
CC(Oc1ccccc1)C(=O)N1CCN=C1SCc1ccc(F)cc1 (configuration not stated)	DT40 TDP1 CPT inconclusive
Nc1nc(Cl)nc2c1ncn2[C@H]1C[C@H](O)[C@@H](CO)O1	HT1080 IDH1KD tx inconclusive, TDP1 cell noCPT 0.206µM, uPA surface inh 0.316µM, DT40 TDP1 CPT 0.184µM, HT1080NT lethal inconclusive
CC1(C)Cc2c(sc(NC(=O)c3ccc(C(=O)c4ccccc4)cc3)c2C#N)C(C)(C)N1	none
O=C(c1cc(-c2ccccc2)nc2ccccc12)N1CCCc2ccccc21	TDP1 cell noCPT 23µM, DT40 TDP1 CPT inconclusive
O=C(NCc1ccc(F)cc1)c1c(O)nc2ccccn2c1=O	TDP1 cell noCPT 21µM, DT40 TDP1 CPT inconclusive (no result: HT1080 IDH1KD tx, IL-1B inflam inh, uPA surface inh, HT1080NT lethal)
CCOC(=O)CCCNC(=O)CN1C(=O)NC(c2ccccc2)(c2ccccc2)C1=O	none
CC1(C)CC(=O)c2sc(N3CCCCC3)nc2C1	none
c1ccc(-n2ncc3c(NCCN4CCOCC4)ncnc32)cc1	none
COc1ccc(Cl)cc1NS(=O)(=O)c1ccc2c(c1)NC(=O)CCS2	TDP1 cell noCPT 4.6µM, DT40 TDP1 CPT inconclusive
Cc1ccccc1-c1nc(NC(=O)CSc2ncnc3sc4c(c23)CCCC4)ns1	none (no result: HT1080 IDH1KD tx, IL-1B inflam inh, uPA surface inh, HT1080NT lethal)
O=C(NCc1ccc(Cl)cc1)C1CCCN(c2ncnc3c2nc2n3CCCCC2)C1 (configuration not stated)	TDP1 cell noCPT inconclusive, DT40 TDP1 CPT inconclusive
CC(=O)c1ccc(NC(=O)C(C)n2nc(-c3ccccc3)c3cc(Cl)ccc32)cc1 (configuration not stated)	TDP1 cell noCPT 16µM, DT40 TDP1 CPT inconclusive (no result: IL-1B inflam inh)
CCOc1ccc(/C=N/NC(=O)c2c(C)n(C)c3ccc(OC)cc23)cc1	HT1080 IDH1KD tx inconclusive, TDP1 cell noCPT 5.8µM, DT40 TDP1 CPT 5.2µM, HT1080NT lethal inconclusive
CCOc1ccc(NS(=O)(=O)c2ccc(C(=O)NCc3cccnc3)cc2)cc1	TDP1 cell noCPT inconclusive, DT40 TDP1 CPT inconclusive
CC(=O)c1ccccc1NS(=O)(=O)c1cc2c(cc1C)NC(=O)CO2	none (no result: HT1080 IDH1KD tx, IL-1B inflam inh, uPA surface inh, HT1080NT lethal)
CCOC(=O)Cn1cc(/C=C(\C#N)C(=O)N2CCOCC2)c2ccccc21	IL-1B inflam inh -95
CN(C)c1ncc2nc(-c3cccc(C#N)c3)c(=O)n(C[C@H]3CCCO3)c2n1	none (no result: HT1080 IDH1KD tx, IL-1B inflam inh, uPA surface inh, HT1080NT lethal)
Cc1cccc(NC(=O)CSCC(=O)N(C)Cc2c(F)cccc2Cl)c1	TDP1 cell noCPT 13µM, DT40 TDP1 CPT inconclusive
COc1ccc2[nH]c(=O)c(CN(CC3CCCO3)C(=S)Nc3cccc(C)c3)cc2c1 (configuration not stated)	TDP1 cell noCPT inconclusive, DT40 TDP1 CPT inconclusive
O=C(N/C(=C/c1ccc(F)cc1)C(=O)N1CCCC1)c1ccccc1	none
Cc1ccccc1NC(=O)c1sc2nc(-c3ccncc3)ccc2c1N	TDP1 cell noCPT 16.4µM (no result: HT1080 IDH1KD tx, IL-1B inflam inh, uPA surface inh, HT1080NT lethal)
